{"source": "PubChem BioAssay", "key": {"[1]": {"target": "6-phosphogluconate dehydrogenase, decarboxylating (Homo sapiens) (UniProt P52209)", "sequence (P52209 whole entry, looked up)": "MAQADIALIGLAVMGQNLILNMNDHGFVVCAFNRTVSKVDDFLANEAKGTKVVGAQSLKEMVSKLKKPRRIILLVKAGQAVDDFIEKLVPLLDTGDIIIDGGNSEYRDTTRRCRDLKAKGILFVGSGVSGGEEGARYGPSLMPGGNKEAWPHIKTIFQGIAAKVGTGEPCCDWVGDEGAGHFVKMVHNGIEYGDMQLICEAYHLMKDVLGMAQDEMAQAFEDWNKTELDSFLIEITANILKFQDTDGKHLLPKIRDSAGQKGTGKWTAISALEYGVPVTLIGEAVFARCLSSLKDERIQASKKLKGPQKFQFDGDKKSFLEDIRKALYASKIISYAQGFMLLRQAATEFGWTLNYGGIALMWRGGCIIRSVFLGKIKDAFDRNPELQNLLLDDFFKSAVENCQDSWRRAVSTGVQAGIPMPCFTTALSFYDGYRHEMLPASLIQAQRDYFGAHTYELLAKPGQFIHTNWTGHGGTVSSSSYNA", "assay": "inhibition of human phosphogluconate dehydrogenase – biochemical, recombinant enzyme, NADPH absorbance, primary screen (AID 1159550;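 active means at least 20% inhibition of 6-phosphogluconate dehydrogenase activity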)", "conditions": "recombinant 6PGD, NADPH absorbance 341 nm; at 10 µM; stronger effect = higher value"}, "[2]": {"system": "Aerobactin synthetase IucA (Klebsiella pneumoniae hvKP1)", "assay": "IucA enzyme inhibition, primary screen, biochemical, Spectrum library (AID 1346200);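 further: 100% = wells without compound and 0% = wells lacking enzyme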", "conditions": "malachite green pyrophosphate, A620, at 8 µM, stronger effect = lower value"}, "[3]": {"target": "Mitogen-activated protein kinase 7 (Homo sapiens) (UniProt Q13164)", "sequence (Q13164 whole entry, looked up, the tested form may be a part)": "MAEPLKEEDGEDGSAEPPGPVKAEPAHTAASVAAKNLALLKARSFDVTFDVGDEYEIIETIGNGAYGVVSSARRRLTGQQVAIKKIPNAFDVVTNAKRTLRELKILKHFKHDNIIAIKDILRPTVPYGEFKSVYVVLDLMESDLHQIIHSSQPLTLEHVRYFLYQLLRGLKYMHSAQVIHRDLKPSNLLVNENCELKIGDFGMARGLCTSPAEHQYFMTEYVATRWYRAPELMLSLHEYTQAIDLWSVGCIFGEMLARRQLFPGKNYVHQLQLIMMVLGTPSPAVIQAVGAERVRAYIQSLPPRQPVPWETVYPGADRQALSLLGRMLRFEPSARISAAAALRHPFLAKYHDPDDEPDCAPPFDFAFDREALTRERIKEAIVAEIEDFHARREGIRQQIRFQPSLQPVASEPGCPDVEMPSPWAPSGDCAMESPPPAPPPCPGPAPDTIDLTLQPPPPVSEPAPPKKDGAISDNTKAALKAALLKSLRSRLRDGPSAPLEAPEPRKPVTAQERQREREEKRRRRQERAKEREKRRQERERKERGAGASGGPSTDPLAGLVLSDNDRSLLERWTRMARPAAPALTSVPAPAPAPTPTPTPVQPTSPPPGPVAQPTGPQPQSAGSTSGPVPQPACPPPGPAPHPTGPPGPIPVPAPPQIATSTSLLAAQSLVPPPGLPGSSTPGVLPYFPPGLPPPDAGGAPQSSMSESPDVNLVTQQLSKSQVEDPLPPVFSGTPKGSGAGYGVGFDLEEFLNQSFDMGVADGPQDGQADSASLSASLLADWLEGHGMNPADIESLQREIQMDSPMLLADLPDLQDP", "assay": "Gal4-ERK5 driven luciferase induction – cell-based, HTS, primary screen (AID 1508626;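 active means luciferase signal above three times the same-plate solvent-only control wells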;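 further: luciferase driven by Gal4-ERK5 fusion binding five Gal4 sites before minimal TATA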)", "conditions": "HeLa Gal4-ERK5 transactivation, 18 h, at 5 µM, stronger effect = higher value"}, "[4]": {"target": "ATP-dependent translocase ABCB1 (Homo sapiens) (UniProt P08183)", "sequence (P08183 whole entry, looked up)": "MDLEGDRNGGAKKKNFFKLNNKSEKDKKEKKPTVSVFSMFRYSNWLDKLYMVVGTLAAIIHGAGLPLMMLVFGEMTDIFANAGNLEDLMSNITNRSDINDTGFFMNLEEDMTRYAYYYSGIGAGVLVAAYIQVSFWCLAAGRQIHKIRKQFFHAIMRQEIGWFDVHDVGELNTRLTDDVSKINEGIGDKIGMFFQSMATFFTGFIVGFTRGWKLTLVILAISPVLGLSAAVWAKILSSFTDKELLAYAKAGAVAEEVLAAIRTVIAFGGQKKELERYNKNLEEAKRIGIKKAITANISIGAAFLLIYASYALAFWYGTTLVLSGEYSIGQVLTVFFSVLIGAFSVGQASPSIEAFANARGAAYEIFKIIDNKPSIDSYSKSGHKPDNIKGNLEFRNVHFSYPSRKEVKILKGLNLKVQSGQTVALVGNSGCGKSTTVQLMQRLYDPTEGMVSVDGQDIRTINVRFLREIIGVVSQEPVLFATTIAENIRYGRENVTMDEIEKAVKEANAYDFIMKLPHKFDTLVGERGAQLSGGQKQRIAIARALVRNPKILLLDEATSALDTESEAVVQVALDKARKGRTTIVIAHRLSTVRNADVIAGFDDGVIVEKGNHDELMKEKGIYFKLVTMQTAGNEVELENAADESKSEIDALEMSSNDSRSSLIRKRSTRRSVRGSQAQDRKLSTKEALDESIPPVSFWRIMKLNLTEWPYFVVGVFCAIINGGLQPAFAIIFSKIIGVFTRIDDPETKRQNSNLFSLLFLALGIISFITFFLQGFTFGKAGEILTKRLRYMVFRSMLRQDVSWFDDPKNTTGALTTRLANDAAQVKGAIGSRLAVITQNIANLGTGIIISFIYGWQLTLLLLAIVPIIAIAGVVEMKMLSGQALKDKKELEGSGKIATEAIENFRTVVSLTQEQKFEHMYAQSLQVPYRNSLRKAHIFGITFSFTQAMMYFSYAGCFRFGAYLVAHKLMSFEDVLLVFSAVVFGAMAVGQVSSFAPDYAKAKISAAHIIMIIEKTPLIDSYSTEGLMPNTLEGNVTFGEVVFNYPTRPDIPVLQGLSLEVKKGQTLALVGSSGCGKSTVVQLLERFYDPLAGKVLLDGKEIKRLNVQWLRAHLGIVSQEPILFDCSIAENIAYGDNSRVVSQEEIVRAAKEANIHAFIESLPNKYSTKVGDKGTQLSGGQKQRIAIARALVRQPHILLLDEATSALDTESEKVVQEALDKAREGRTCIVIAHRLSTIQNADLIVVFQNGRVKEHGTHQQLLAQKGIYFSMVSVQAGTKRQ", "assay": "P-glycoprotein substrate transport blockade – cell-based (AID 377; in the data active means fluorescence slope change above about 50%)", "conditions": "MDR1-expressing cells, fluorescent substrate accumulation slope; stronger effect = higher value; concentration not given here"}, "[5]": {"assay": "blockers of polyQ-driven CASP3 activation – cell-based (AID 1583)", "conditions": "polyglutamine-induced caspase-3 activation, cell assay; stronger effect = higher value;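 tested at 10 µM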"}, "[6]": {"assay": "yeast 75Q aggregation reduction – 75Q-TubU reporter (AID 1593)", "conditions": "Yeast 75Q polyglutamine aggregation reporter"}, "[7]": {"assay": "restoration of touch response, mutant HTT neurons – whole organism, C. elegans mechanosensory neurons, N-terminal huntingtin (AID 1599)", "conditions": "C. elegans polyQ-huntingtin mechanosensory neurons, stronger effect = higher value"}, "[8]": {"assay": "blockers of cytochrome c efflux from mitochondria – biochemical, purified mitochondria (AID 1603);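 further: mouse liver mitochondria challenged with calcium chloride; signal normalized to the plate average as 100%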", "conditions": "stronger effect = lower value"}, "[9]": {"assay": "polyglutamine aggregate formation blockers (AID 1604)", "conditions": "polyglutamine-induced protein aggregation inhibition assay; stronger effect = higher value; tested at 2.5 µM"}, "[10]": {"assay": "glutamate transport activators, MN-1 cells, MN-1 cell line (AID 1612);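 further: tested at 1 µM final; 0% = mean of DMSO vehicle wells on each plate; positive means more glutamate uptake than control and negative means less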", "conditions": "MN-1 motor neuron cells, stronger effect = higher value"}, "[11]": {"assay": "75Q-TubH aggregate inhibition, S. cerevisiae, yeast (AID 1616)", "conditions": "S. cerevisiae 75Q-TubH polyglutamine aggregation suppression; stronger effect = higher value"}, "[12]": {"assay": "P. berghei load reduction in hepatocytes – cell-based, HepG2, luciferase luminescence, HepG2 viability, primary screen (AID 624349; in the data active means parasite load remaining mostly below about 12%, no sharp cut-off; inactive means mostly above about 10%;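 further: 100% = mean of DMSO negative control wells on the same plate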)", "conditions": "P. berghei liver stage in HepG2, luciferase luminescence, concentration not given here; parasite load remaining: stronger effect = lower value; viability: measured here: HepG2 viability without parasites"}, "[13]": {"assay": "viability loss with induced miR-34 in A549 – imaging, A549 dox-inducible miR-34, nuclei and caspase counts, primary screen (AID 1347080;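 active means compounds whose cell count with miR-34 switched on is under 0.7 times the count with it off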)", "conditions": "A549 miR-34 inducible, Hoechst nuclei count, 48 h"}, "[14]": {"target": "NAD(+) hydrolase SARM1 (Homo sapiens) (UniProt Q6SZW1)", "sequence (Q6SZW1 whole entry, looked up)": "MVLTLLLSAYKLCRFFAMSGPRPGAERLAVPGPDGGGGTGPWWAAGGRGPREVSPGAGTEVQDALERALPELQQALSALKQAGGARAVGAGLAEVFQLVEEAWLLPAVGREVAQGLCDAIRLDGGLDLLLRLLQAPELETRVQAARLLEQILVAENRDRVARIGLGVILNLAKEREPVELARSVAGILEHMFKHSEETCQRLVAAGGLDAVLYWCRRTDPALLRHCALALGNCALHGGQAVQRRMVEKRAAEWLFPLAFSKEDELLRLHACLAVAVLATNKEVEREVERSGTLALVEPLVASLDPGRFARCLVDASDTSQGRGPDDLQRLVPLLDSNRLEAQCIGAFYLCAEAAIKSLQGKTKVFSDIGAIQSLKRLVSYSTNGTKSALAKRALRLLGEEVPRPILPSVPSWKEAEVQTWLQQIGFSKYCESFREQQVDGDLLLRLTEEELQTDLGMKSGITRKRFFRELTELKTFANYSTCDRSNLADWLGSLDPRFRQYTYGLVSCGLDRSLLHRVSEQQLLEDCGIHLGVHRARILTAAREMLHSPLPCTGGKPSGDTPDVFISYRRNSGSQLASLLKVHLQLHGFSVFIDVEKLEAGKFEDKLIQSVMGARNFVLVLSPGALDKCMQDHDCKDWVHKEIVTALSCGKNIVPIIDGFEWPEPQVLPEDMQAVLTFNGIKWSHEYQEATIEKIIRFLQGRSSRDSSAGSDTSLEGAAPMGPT", "assay": "blocking NAD cleavage by SARM1 SAM-TIR – cell lysate, NAD-Glo luminescence (AID 1508614;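 active means compound whose remaining NAD level is above about 45 nM, limit read from the data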)", "conditions": "SAM-TIR HEK293T lysate NADase, at 1 µM, stronger effect = higher value"}, "[15]": {"assay": "compounds altering circadian rhythm period length – cell-based, LOPAC library, luminescence reporter (AID 2774)", "conditions": "circadian reporter cells, at 7 µM, actives lie on both sides"}, "[16]": {"system": "Hepatitis C virus NS3 helicase", "assay": "blockers of NS3h binding to ssDNA – biochemical, fluorescence polarization, LOPAC1280 library, primary screen (AID 687035; in the data active means inhibition above about 37%)", "conditions": "Purified HCV NS3 helicase, Cy5-dT15 ssDNA binding fluorescence polarization; stronger effect = higher value; concentration not given here"}, "[17]": {"assay": "compounds altering Cy5-DNA-NS3h complex signal – biochemical, LOPAC1280, artefact control for HCV NS3 helicase inhibitor project (AID 687037)", "conditions": "Cy5-DNA-NS3h complex fluorescence interference counterscreen"}, "[18]": {"system": "Aerobactin synthetase IucA (Klebsiella pneumoniae, hypervirulent)", "assay": "biochemical IucA inhibition screen of LOPAC library by absorbance (AID 1346212);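 further: 100% = no compound wells and 0% = no enzyme wells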", "conditions": "IucA enzyme assay, absorbance (OD) readout; stronger effect = lower value;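 tested at 8 µM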"}, "[19]": {"assay": "viability loss in pontine glioma line – cell-based, SU-DIPG-XIII, MIPE4.0, CellTiter-Glo, qHTS, dose response (AID 1347061; cut-off not given, nearly all actives have AC50 up to about 37 µM;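 further: cells exposed to compound for 48 hours before readout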)", "conditions": "CellTiter-Glo ATP luminescence"}, "[20]": {"assay": "viability loss in pontine glioma line – cell-based, JHH-DIPG-1, MIPE4.0, CellTiter-Glo, qHTS, dose response (AID 1347062; cut-off not given, nearly all actives have AC50 up to about 27 µM)", "conditions": "JHH-DIPG-1 viability, CellTiter-Glo ATP luminescence"}, "[21]": {"assay": "viability loss in pontine glioma line – cell-based, SU-DIPG-IV, MIPE4.0, CellTiter-Glo, qHTS, dose response (AID 1347063; cut-off not given, nearly all actives have AC50 up to about 30 µM;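 further: compound exposure lasted 48 hours before the viability readout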)", "conditions": "CellTiter-Glo ATP luminescence"}, "[22]": {"assay": "growth inhibition of DIPG cells – cell-based, MIPE4.0 library, CellTiter-Glo luminescence, qHTS (AID 1347066; cut-off not given, nearly all actives have AC50 up to about 30 µM;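 further: cells exposed to compound for 48 hours before readout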)", "conditions": "SU-DIPG-VI viability, CellTiter-Glo ATP luminescence"}, "[23]": {"assay": "galactose survival enhancers in mitochondrial complex I cybrids – cell-based, galactose medium, ATP luminescence, primary screen (AID 1645843;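 active means z-score of at least 1.8 in each of two replicates, scored against plate mean and spread of sample wells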;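 further: positive z means more ATP and so rescue of galactose-driven cybrid death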)", "conditions": "complex I mutant cybrid cells, 72 h, stronger effect = higher value"}, "[24]": {"assay": "signal quenchers or enhancers, Cy5 substrate/SSB – biochemical, NIH Clinical Collection, E. coli SSB, artefact control for HCV NS3 helicase inhibitor project (AID 743268)", "conditions": "Cy5-oligo bound E. coli SSB, fluorescence interference"}, "[25]": {"system": "Hepatitis C virus NS3 helicase", "assay": "blockers of NS3h binding to DNA – biochemical, fluorescence polarization, NIH Clinical Collection, primary screen (AID 743270)", "conditions": "NS3 helicase binding to Cy5-dT15 DNA, stronger effect = higher value, concentration not given here"}, "[26]": {"target": "Single-stranded DNA-binding protein (Escherichia coli (strain K12)) (UniProt P0AGE0)", "assay": "SSB-ssDNA binding inhibitors – biochemical, fluorescence polarization, NIH Clinical Collection, counter-screen for HCV NS3 helicase inhibitor project (AID 743271; in the data active means inhibition above about 28%)", "conditions": "E. coli SSB-DNA binding, stronger effect = higher value, concentration not given here"}, "[27]": {"assay": "compounds distorting NS3 helicase fluorescence signal – biochemical, NIH Clinical Collection, artefact control for HCV NS3 helicase inhibitor project (AID 743272)", "conditions": "fluorescence interference counterscreen, HCV NS3 helicase assay; stronger effect = lower value"}, "[28]": {"conditions": "measured here: relative caspase fold change +Dox/-Dox"}, "[29]": {"conditions": "measured here: total cells with miR-34 induction, stronger effect = lower value"}, "[30]": {"conditions": "measured here: total cells without miR-34 induction"}}, "note": "Values joined by “and” are separate entries in the source; they are usually repeats but may differ in a detail not shown here. Equal entries are not always repeated. Records with an inconclusive call do not appear. For some assays here: Potency and affinity values are given separately. Active and inactive are the calls of the source. Unless noted, how the calls were made is not given here.", "data": [{"compound": "CCOP(=S)(OCC)SCn1c(=O)oc2cc(Cl)ccc21", "values": [{"measurement": "inhibition", "setting": "[1]", "value": "-13.8% (inactive)"}, {"measurement": "activity remaining", "setting": "[2]", "value": "96.1% (inactive)"}]}, {"compound": "CNC(=O)N(C)c1nnc(C(C)(C)C)s1", "values": [{"measurement": "inhibition", "setting": "[1]", "value": "-12.3% (inactive)"}, {"measurement": "activity remaining", "setting": "[2]", "value": "98% (inactive)"}]}, {"compound": "COC1=CC23CCCN2CCc2cc4c(cc2C3C1O)OCO4", "note": "(centres undefined)", "values": [{"measurement": "inhibition", "setting": "[1]", "value": "-9.46% (inactive)"}, {"measurement": "activity remaining", "setting": "[2]", "value": "108% (inactive)"}]}, {"compound": "CCC(C)C(=O)O[C@@H]1C[C@@]2(C)[C@H](c3ccoc3)OC(=O)CC23OC2(C)O[C@]14[C@]1(C)[C@@H](CC(=O)OC)C5(C)CC1(O)[C@](O)(C5OC(=O)C1(C)OC1C)[C@@H](OC(C)=O)[C@]34O2", "note": "(some centres undefined)", "values": [{"measurement": "inhibition", "setting": "[1]", "value": "-16.5% (inactive)"}, {"measurement": "activity remaining", "setting": "[2]", "value": "103% (inactive)"}, {"measurement": "luciferase signal", "setting": "[3]", "value": "12 AU (inactive)"}]}, {"compound": "CSc1nc(NC(C)C)nc(NC(C)C)n1", "values": [{"measurement": "inhibition", "setting": "[1]", "value": "-9.01% (inactive)"}, {"measurement": "activity remaining", "setting": "[2]", "value": "98.6% (inactive)"}, {"measurement": "luciferase signal", "setting": "[3]", "value": "60 AU (inactive)"}]}, {"compound": "C[CH2][Hg][S]c1ccccc1C(=O)O", "values": [{"measurement": "fluorescence slope change", "setting": "[4]", "value": "-19.9% (inactive)"}, {"measurement": "inhibition", "setting": "[5]", "value": 67.3, "unit": "%"}, {"measurement": "score", "setting": "[6]", "value": -0.03}, {"measurement": "rescue above control", "setting": "[7]", "value": 0}, {"measurement": "cytochrome c release ratio", "setting": "[8]", "value": 0.71}, {"measurement": "inhibition of aggregation", "setting": "[9]", "value": 18.2, "unit": "%"}, {"measurement": "glutamate uptake change", "setting": "[10]", "value": 8.21, "unit": "%"}, {"measurement": "aggregation suppression score", "setting": "[11]", "value": -0.00186}, {"measurement": "parasite load remaining", "setting": "[12]", "value": "82.3% (inactive) and 0.045% (inactive)"}, {"measurement": "viability", "setting": "[12]", "value": "62% and 0.315%"}, {"measurement": "inhibition", "setting": "[1]", "value": "17.7% (inactive)"}, {"measurement": "activity remaining", "setting": "[2]", "value": "-3.51% (active)"}, {"measurement": "fold change", "setting": "[13]; stronger effect = lower value", "value": "1.62 (inactive)"}, {"measurement": "fold change", "setting": "[13]; [28]", "value": 0.728}, {"measurement": "cell count", "setting": "[13]; [29]", "value": 630}, {"measurement": "cell count", "setting": "[13]; [30]", "value": 389}, {"measurement": "remaining NAD", "setting": "[14]", "value": "10 nM (inactive)"}, {"measurement": "luciferase signal", "setting": "[3]", "value": "44 AU (inactive)"}]}, {"compound": "C[N+](C)(C)CC(=O)O", "values": [{"measurement": "period change", "setting": "[15]", "value": "-0.005 h (inactive)"}, {"measurement": "inhibition", "setting": "[16]", "value": "-5% (inactive)"}, {"measurement": "fluorescence ratio (interference)", "setting": "[17]", "value": "0.9 (inactive)"}, {"measurement": "inhibition", "setting": "[1]", "value": "5.32% (inactive)"}, {"measurement": "remaining activity", "setting": "[18]", "value": "106% (inactive)"}, {"measurement": "outcome", "setting": "[19]", "value": "inactive"}, {"measurement": "outcome", "setting": "[20]", "value": "inactive"}, {"measurement": "outcome", "setting": "[21]", "value": "inactive"}, {"measurement": "outcome", "setting": "[22]", "value": "inactive"}, {"measurement": "fold change", "setting": "[13]; stronger effect = lower value", "value": "1.03 (inactive)"}, {"measurement": "fold change", "setting": "[13]; [28]", "value": 1.89}, {"measurement": "cell count", "setting": "[13]; [29]", "value": 9950}, {"measurement": "cell count", "setting": "[13]; [30]", "value": 9700}, {"measurement": "remaining NAD", "setting": "[14]", "value": "10 nM (inactive)"}, {"measurement": "luciferase signal", "setting": "[3]", "value": "268 AU (inactive)"}, {"measurement": "z-score", "setting": "[23]", "value": "0.805 (inactive)"}]}, {"compound": "C[C@]12CC[C@H]3[C@@H](CCC4=CC(=O)CC[C@@]43C)[C@@H]1CC[C@@H]2O", "values": [{"measurement": "parasite load remaining", "setting": "[12]", "value": "61.8% (inactive)"}, {"measurement": "viability", "setting": "[12]", "value": 72.2, "unit": "%"}, {"measurement": "fluorescence ratio", "setting": "[24]", "value": "0.93 (inactive)"}, {"measurement": "inhibition", "setting": "[25]", "value": "1.53% (inactive)"}, {"measurement": "inhibition", "setting": "[26]", "value": "0.39% (inactive)"}, {"measurement": "fluorescence ratio", "setting": "[27]", "value": "0.96 (inactive)"}, {"measurement": "inhibition", "setting": "[1]", "value": "16.5% (inactive)"}, {"measurement": "outcome", "setting": "[19]", "value": "inactive"}, {"measurement": "outcome", "setting": "[20]", "value": "inactive"}, {"measurement": "outcome", "setting": "[21]", "value": "inactive"}, {"measurement": "outcome", "setting": "[22]", "value": "inactive"}, {"measurement": "remaining NAD", "setting": "[14]", "value": "10 nM (inactive)"}, {"measurement": "luciferase signal", "setting": "[3]", "value": "68 AU (inactive)"}]}]}
